Hit rate of the full screen: of about 400,000 compounds, about 2,100 (0.53%) were called active. Another 14% or so got no clear call; they are omitted. How the calls were made is not given here. The full list was thinned out, with actives kept by preference.
These compounds were tested against Ataxin-2 (Homo sapiens) (UniProt Q99700) (assay: qHTS for Inhibitors of ATXN expression.).
Type: functional

Chain of Ataxin-2 (Homo sapiens) (Q99700 whole entry): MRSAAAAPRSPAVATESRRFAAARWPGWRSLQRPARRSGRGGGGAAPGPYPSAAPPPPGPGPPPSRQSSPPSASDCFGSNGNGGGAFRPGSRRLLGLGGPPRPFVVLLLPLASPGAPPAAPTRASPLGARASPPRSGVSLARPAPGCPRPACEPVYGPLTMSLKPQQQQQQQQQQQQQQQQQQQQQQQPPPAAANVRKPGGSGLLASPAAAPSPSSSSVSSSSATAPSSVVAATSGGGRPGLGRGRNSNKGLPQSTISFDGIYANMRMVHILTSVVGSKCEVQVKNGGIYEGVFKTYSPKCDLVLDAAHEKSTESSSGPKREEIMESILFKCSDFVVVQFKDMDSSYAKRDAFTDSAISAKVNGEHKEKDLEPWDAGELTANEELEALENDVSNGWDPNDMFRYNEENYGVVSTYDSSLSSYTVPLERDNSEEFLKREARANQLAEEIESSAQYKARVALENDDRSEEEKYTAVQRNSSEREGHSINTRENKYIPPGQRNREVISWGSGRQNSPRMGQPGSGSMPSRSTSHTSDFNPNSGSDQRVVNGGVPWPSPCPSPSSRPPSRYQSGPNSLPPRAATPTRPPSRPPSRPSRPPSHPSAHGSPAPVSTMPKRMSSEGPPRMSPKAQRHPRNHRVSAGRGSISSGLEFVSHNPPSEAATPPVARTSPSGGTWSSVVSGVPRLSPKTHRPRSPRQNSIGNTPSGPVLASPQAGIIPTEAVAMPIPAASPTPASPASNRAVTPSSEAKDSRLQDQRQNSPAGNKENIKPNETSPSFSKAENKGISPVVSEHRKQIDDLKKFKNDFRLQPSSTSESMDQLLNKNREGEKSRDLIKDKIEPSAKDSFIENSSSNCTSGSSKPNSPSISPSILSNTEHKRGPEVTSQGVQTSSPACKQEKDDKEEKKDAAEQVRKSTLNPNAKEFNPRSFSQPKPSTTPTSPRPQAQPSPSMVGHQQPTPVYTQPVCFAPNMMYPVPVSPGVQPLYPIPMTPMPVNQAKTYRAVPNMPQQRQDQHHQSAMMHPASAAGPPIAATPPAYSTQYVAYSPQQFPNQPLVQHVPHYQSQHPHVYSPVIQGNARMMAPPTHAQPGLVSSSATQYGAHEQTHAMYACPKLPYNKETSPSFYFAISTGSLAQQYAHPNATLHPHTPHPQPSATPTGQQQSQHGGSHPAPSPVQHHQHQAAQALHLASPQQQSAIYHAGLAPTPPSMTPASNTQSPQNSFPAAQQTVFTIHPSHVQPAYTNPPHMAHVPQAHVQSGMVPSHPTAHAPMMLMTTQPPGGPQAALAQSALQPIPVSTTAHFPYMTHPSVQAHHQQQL

Row | Structure (SMILES) | Potency
1 | COc1ccc(CNCC(=O)Nc2sccc2C#N)cc1 | inactive
2 | COc1cccc(-c2csc(/C(C#N)=C/Nc3cc4oc5ccccc5c4cc3OC)n2)c1 | inactive
3 | CCOc1ccc(-n2c(C)cc(/C=N/NC(=O)C(N)=O)c2C)cc1 | inactive
4 | CC(C)CCn1c(=O)c2ccccc2n2c(S)nnc12 | inactive
5 | CC(=O)O/N=C/c1c(NCc2ccccc2)nc2c(C)cccn2c1=O | inactive
6 | CN(Cc1ccc(OC(F)F)cc1)C(=O)C1CCN(S(=O)(=O)c2ccc3c(c2)OCCO3)CC1 | inactive
7 | COc1ccc(-c2nc3c(-c4ccc(Cl)cc4)cnn3cc2C)cc1F | inactive
8 | O=C1Nc2ccc(S(=O)(=O)NCC3CCCO3)c3cccc1c23 (stereo not drawn) | inactive
9 | Cc1cc(-c2ccnc(-n3ncc(C(=O)NCC4COCCO4)c3C3CC3)n2)c(C)s1 (stereo not drawn) | inactive
10 | CN(C)Cc1c(O)ccc2cc(-c3nc4ccccc4n3C)c(=O)oc12 | inactive
11 | COc1ccccc1/C=C/C1(C(=O)NC2CCCC2)CC(=O)N1c1ccc(F)cc1 (stereo not drawn) | 14.1 µM (active)
12 | NC(=O)CC(NC(=O)c1ccc(Br)cc1)c1ccc(N2CCCCCCC2)c([N+](=O)[O-])c1 (stereo not drawn) | 31.6 µM (active)
13 | COc1ccc(-c2csc(-c3cccs3)n2)cc1OC | inactive
14 | COc1ccc(-c2coc3cc4oc(=O)c5ccccc5c4cc23)cc1F | 8.91 µM (active)
15 | Cc1ccc(-c2csc(N3CCN(CCCn4c(-c5ccncc5)nc5ccccc54)CC3)n2)cc1 | 35.5 µM (active)
16 | COc1ccc(-c2sc3cc4c(cc3c2C#CC2(N)CCCCC2)OCO4)cc1 | 39.8 µM (active)
17 | OC[C@@H]1[C@@H](c2ccc(Cl)cc2)C(c2ccccc2)=NN1c1ccccc1 | inactive
18 | CCc1nnc(NC(=O)CSc2nc(C)c3c(c2C#N)CCCC3)s1 | inactive
19 | COc1ccc(CCNC(=O)c2ccc3c(Cl)c4c(nc3c2)CCCC4)cc1OC | 31.6 µM (active)
20 | Cc1cccc(N2CC(c3nc4ccccc4n3C)CC2=O)c1C (stereo not drawn) | inactive

Row | Structure (SMILES) | Potency
21 | Oc1nccc(SCc2ccc(Cl)cc2Cl)n1 | inactive
22 | CCC(C)NC(=O)c1sc2nc(C)c(C(=O)Nc3ccc(C)cc3C)c(-c3ccccc3Cl)c2c1N (stereo not drawn) | inactive
23 | CC(=O)Nc1ccc(S(=O)(=O)N2CCN(c3nc(NC4CCCC4)c4ccccc4n3)CC2)cc1 | 31.6 µM (active)
24 | NC(=O)c1sc2nc(-c3ccccc3)c3c(c2c1N)CCCC3 | inactive
25 | CCC(=O)N(CC)C1=C(O)C(=O)c2ccccc2C1=O | inactive
26 | O=C(Cc1ccccc1)Nc1cc([N+](=O)[O-])ccc1N1CCOCC1 | inactive
27 | Cc1cc(C)c2sc(N(CCCN(C)C)C(=O)c3ccc(S(=O)(=O)N(C)Cc4ccccc4)cc3)nc2c1 | 39.8 µM (active)
28 | CCCNC(=O)Cn1c(=O)/c(=C\c2ccc(-c3ccc([N+](=O)[O-])cc3)o2)s/c1=C\C(=O)C(C)(C)C | inactive
29 | CCCCNC(=O)C(C)N(CCN(C)C)C(=O)CCCN1C(=O)NC(c2ccc(Cl)cc2)C(C(=O)OCc2ccccc2)=C1C (stereo not drawn) | 25.1 µM (active)
30 | O=C(CCS(=O)(=O)c1ccccc1)N(CCCN1CCOCC1)c1nc2ccc(F)cc2s1 | 25.1 µM (active)
31 | Cc1cccn2c(=O)c3cc(C(=O)NCCCN4CCCC4=O)n(C)c3nc12 | inactive
32 | N=c1c(C(=O)NCC2CCCO2)cc2c(=O)n3ccccc3nc2n1C1CCCCC1 (stereo not drawn) | inactive
33 | CN(CC(=O)Nc1ccccc1Cl)C(=O)CN1C(=O)NC(c2ccccc2)(c2ccccc2)C1=O | inactive
34 | CCOc1ccc2nc(NCCCNS(=O)(=O)c3ccccc3)c(C#N)cc2c1 | inactive
35 | Fc1ccc(N2N=C(c3cccs3)CC2c2ccccc2)cc1 (stereo not drawn) | inactive
36 | Cc1cccc(NC(c2ccccc2C)c2ccc3ccc(C)nc3c2O)n1 (stereo not drawn) | inactive
37 | O=C(CCl)N1N=C(c2cccs2)CC1c1ccco1 (stereo not drawn) | 5.32 µM (active)
38 | COc1ccc2[nH]c3nc(SCc4nnc(-c5ccc(C)cc5)o4)nnc3c2c1 | 22.4 µM (active)
39 | CCCC/N=C1\C(=O)N(C)c2cccc3c(O)c4ccccc4c1c23 | inactive
40 | Cc1c(-c2ccc(Cl)cc2)c(=O)oc2c(CN3CCN(CCO)CC3)c(O)ccc12 | inactive

Row | Structure (SMILES) | Potency
41 | OCCn1ccc(-c2ccccc2OCc2ccc(F)cc2)n1 | inactive
42 | COc1cccc(C(=O)Nc2ccc3[nH]c(O)nc3c2)c1OC | inactive
43 | O=[N+]([O-])c1c(NCCCO)cc(SCc2ccco2)c2nonc12 | 31.6 µM (active)
44 | COc1ccc(/C=N/n2c(C)nc3sc(C)c(C)c3c2=O)cc1 | inactive
45 | CCCCOCCCNC(=O)C[C@@H]1C[C@@]2(C(=O)OC)CCCCC=C2N(CCC2=CCCCC2)C1=O | 35.5 µM (active)
46 | Cc1ccc2nc3c(cc(C(=O)NCC4CCCO4)c(=N)n3C3CCCC3)c(=O)n2c1 (stereo not drawn) | inactive
47 | Cc1ccn2c(NCc3ccccc3)c(-c3cccs3)nc2c1 | inactive
48 | Cc1cc(=O)oc2c(CN3CCN(CCO)CC3)c(O)ccc12 | inactive
49 | O=C(C1CCCCC1)N1CCC(O)(c2ccc(Cl)cc2)CC1 | inactive
50 | C=CCn1c(NC(=O)c2ccccc2Cl)c(C#N)c2nc3ccccc3nc21 | inactive
51 | Oc1ccc(NCc2cccc(OCc3ccccc3)c2)cc1 | 28.2 µM (active)
52 | O=C(C[C@H]1C[C@H](C(=O)N2CCOCC2)[C@@]2(CCC3CCCC3)c3[nH]c4cc(-c5ccco5)ccc4c3CCN2C1=O)NCCc1ccccn1 | 35.5 µM (active)
53 | NS(=O)(=O)c1ccc(CNC(=O)CNC(=O)Cc2ccccc2)cc1 | inactive
54 | Cc1cc(C)c(OCCCCNCc2ccccc2)c(Cl)c1 | 39.8 µM (active)
55 | O=C(NCc1cccc(F)c1)c1cccc2c1C(=O)c1ccc(N3CCC(Cc4ccccc4)CC3)cc1S2(=O)=O | inactive
56 | Fc1ccc2[nH]c3c(N4CCN(Cc5ccc6c(c5)OCO6)CC4)ncnc3c2c1 | 39.8 µM (active)
57 | Fc1ccc(-c2cc(C(F)(F)C(F)F)n[nH]2)cc1 | inactive
58 | Cc1cccn2c(=O)c3cc(C#N)/c(=N\C(=O)c4cccnc4)n(CC4CCCO4)c3nc12 (stereo not drawn) | inactive
